For some assays here: Potency and affinity values are given separately.
Assays:
Parameters in all cases: scale not given: direction of the effect not stated beside the values
[1] = biological target: Protein translocase subunit SecA (Escherichia coli (strain K12)) (UniProt P10408); assay: Assay to Identify E. coli SecA ATPase Inhibitors; assay type: functional; settings: 30 µM
[2] = biological target: T1, Ubiquitin-activating enzyme e1, putative (Leishmania donovani (strain BPK282A1)) (UniProt E9BSI1); assay: Leishmania donovani Ubiquitin Activating Enzyme (LdE1); assay type: functional; settings: 30 µM
T1 sequence (whole entry): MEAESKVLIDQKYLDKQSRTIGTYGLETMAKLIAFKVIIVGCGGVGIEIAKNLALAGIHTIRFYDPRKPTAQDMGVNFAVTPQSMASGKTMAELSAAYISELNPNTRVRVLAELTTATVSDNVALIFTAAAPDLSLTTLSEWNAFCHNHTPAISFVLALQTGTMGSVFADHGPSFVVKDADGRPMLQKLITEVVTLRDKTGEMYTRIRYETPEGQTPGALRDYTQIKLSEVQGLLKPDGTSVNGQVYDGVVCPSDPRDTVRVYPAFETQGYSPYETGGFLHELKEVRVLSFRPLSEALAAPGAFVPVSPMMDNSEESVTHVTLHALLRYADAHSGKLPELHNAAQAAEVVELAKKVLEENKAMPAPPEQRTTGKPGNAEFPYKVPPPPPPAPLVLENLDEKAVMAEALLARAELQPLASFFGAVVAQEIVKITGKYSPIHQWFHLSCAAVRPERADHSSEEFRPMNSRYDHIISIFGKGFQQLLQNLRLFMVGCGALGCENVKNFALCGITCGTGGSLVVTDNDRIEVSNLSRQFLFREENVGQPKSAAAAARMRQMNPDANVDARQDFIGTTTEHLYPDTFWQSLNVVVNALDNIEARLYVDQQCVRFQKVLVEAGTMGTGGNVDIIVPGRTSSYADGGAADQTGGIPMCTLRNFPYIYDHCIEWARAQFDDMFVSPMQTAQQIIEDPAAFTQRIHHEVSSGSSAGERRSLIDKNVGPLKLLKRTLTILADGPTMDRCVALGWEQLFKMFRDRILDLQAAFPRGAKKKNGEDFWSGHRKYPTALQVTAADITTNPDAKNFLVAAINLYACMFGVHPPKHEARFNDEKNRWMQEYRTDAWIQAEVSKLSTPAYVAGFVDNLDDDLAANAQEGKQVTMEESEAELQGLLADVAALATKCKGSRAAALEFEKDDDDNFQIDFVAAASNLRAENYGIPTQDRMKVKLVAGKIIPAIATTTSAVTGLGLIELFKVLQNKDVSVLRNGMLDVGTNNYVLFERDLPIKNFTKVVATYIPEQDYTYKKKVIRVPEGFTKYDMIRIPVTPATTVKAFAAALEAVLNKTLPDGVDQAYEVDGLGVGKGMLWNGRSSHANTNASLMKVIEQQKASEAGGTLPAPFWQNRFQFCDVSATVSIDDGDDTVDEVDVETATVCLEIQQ

[3] = biological target: AMP-activated protein kinase, AMPK (Homo sapiens) (UniProt P54646+O43741+P54619+Q9UGJ0+Q9Y478+Q13131+Q9UGI9); assay: AMP-dependent Kinase enzyme assay. An in vitro enzyme assay that detects ADP turnover that is directly proportional to AMPK activity. This uses naive AMPK that is activated during the assay with MK-8722; assay type: functional; settings: 30 µM
[4] = biological target: Sialic acid-binding Ig-like lectin 9 (Homo sapiens) (UniProt Q9Y336); assay: Hs-Siglec9 ALPHAscreen SOP 20170721; settings: 10 µM
Trypanosoma cruzi = assay: Trypanosoma cruzi phosphomannomutase and mannose-1-phosphate guanylyltransferase assay; assay type: functional; settings: 10 µM
[5] = biological target: T2, Arginase-2, mitochondrial (Homo sapiens) (UniProt P78540); assay: in vitro enzyme assay to detect the production of urea directly proportional to the activity of Arginase II; assay type: functional; settings: 33.3 µM; further: in the data most compounds retested in dose-response had high values
T2 sequence (whole entry): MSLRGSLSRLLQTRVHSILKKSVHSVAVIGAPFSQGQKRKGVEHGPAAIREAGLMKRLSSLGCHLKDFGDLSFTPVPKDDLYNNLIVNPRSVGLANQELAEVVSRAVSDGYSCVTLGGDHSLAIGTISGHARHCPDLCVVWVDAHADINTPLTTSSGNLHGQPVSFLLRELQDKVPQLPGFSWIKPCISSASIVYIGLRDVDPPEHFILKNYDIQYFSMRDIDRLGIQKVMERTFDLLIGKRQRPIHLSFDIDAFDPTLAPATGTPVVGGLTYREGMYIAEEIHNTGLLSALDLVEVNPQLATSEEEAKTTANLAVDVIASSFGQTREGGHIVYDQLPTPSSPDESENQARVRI

[6] = biological target: T3, Proteasome subunit beta (Trypanosoma cruzi) (UniProt O96673); assay: Trypanosoma cruzi proteasome chymotrypsin-like activity (TcProtChymo) assay.; further: in the data most compounds retested in dose-response had high values; assay type: functional; settings: 9.37 µM
T3 sequence (whole entry): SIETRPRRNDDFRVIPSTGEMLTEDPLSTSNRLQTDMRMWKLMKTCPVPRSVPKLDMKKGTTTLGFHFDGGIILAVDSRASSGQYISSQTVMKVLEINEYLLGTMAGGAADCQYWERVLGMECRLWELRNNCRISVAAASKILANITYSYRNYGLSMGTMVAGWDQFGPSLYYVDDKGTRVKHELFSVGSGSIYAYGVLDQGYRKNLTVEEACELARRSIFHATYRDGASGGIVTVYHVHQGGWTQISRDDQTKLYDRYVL

Homo sapiens = species: Homo sapiens; assay: To identify inhibition of the IFN signalling (Jak-Stat) pathway via expression of an eGFP reporter gene under the control of an IFN-stimulated response element (ISRE) containing MxA promoter.; assay type: functional; settings: 30 µM
[7] = biological target: T4, Tyrosyl-tRNA synthetase, putative (Trypanosoma cruzi (strain CL Brener)) (UniProt Q4DSP6); assay: Trypanosoma cruzi tyrosyl tRNA synthetase (TcYRS) _High Tyrosine SOP; assay type: functional; settings: 30 µM; further: in the data most compounds retested in dose-response had high values
T4 sequence (whole entry): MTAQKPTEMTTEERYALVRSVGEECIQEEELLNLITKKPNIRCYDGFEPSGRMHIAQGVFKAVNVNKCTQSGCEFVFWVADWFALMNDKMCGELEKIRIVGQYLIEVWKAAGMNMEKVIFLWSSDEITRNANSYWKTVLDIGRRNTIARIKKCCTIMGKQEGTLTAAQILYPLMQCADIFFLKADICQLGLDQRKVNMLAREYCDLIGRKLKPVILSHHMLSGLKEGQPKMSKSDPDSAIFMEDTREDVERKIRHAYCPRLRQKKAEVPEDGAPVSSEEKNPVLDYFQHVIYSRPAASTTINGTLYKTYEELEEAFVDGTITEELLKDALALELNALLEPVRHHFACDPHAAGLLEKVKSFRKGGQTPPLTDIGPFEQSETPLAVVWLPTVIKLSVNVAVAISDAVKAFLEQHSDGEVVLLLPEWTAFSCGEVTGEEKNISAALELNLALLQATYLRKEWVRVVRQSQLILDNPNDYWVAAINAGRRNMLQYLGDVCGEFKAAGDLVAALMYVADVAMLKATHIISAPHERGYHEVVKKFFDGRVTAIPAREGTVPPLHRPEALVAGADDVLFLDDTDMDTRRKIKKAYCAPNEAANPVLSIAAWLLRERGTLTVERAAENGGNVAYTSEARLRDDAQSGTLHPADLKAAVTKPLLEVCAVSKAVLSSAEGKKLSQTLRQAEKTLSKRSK

[8] = biological target: T4, Tyrosyl-tRNA synthetase, putative (Trypanosoma cruzi (strain CL Brener)); assay: Trypanosoma cruzi tyrosyl tRNA synthetase (TcYRS) SOP; assay type: functional; settings: 30 µM
[9] = biological target: Chromo domain-containing protein 1 (Saccharomyces cerevisiae (strain ATCC 204508 / S288c) (Baker's yeast)) (UniProt P32657); assay: ScCHD-1 Enzyme Inhibition Assay; assay type: functional; settings: 30 µM; further: in the data most compounds retested in dose-response had high values
Chain of Chromo domain-containing protein 1 (Saccharomyces cerevisiae (strain ATCC 204508 / S288c) (Baker's yeast)) (P32657 whole entry, the tested form may be a part): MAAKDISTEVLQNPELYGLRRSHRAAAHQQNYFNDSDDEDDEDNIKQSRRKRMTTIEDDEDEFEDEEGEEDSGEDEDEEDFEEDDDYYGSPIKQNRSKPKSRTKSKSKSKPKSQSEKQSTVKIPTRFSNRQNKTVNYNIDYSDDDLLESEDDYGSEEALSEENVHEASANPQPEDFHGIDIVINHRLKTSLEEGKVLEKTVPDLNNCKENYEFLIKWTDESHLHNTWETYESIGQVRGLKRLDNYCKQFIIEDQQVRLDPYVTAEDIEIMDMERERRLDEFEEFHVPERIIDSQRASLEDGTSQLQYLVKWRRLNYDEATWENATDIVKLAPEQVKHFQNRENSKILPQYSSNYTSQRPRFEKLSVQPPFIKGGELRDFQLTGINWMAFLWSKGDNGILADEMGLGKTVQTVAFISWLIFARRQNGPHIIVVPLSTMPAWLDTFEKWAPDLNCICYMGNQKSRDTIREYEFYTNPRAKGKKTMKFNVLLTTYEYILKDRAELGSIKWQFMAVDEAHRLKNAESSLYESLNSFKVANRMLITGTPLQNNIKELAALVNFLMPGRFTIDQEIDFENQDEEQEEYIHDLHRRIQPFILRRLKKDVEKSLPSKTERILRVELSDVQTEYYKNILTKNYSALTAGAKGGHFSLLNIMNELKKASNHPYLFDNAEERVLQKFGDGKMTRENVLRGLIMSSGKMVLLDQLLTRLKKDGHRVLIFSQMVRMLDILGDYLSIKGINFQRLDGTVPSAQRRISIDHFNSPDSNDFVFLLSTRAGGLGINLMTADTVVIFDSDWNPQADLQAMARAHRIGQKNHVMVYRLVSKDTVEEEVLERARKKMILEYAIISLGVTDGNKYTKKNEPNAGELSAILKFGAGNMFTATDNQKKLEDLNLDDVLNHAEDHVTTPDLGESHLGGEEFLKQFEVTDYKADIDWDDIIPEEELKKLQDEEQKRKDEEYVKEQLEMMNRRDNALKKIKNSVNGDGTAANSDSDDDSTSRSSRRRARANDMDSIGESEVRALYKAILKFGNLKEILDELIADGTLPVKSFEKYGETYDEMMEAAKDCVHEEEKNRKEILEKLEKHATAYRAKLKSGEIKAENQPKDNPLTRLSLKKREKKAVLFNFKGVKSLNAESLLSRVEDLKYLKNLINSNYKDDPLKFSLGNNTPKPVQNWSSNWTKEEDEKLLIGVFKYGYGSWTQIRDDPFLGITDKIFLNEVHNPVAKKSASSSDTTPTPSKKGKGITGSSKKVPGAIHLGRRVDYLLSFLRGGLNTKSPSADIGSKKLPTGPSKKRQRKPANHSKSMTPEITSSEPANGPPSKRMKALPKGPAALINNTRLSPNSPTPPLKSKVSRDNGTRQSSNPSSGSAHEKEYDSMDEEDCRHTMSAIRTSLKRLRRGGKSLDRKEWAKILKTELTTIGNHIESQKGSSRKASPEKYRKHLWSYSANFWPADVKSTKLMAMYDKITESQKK

Chain of Sialic acid-binding Ig-like lectin 9 (Homo sapiens) (Q9Y336 whole entry): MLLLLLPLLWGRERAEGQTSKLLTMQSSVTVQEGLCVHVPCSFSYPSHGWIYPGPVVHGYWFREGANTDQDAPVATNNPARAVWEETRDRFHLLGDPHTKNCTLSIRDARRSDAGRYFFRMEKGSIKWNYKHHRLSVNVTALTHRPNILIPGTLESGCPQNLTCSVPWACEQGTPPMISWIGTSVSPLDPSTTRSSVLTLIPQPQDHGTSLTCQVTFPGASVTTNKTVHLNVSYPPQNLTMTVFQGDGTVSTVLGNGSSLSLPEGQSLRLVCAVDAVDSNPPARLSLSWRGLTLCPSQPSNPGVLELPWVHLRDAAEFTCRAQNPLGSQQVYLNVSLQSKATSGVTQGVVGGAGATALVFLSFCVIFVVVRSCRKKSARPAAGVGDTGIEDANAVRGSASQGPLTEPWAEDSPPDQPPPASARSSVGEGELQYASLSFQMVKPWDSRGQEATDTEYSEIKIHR
Chain of Protein translocase subunit SecA (Escherichia coli (strain K12)) (P10408 whole entry): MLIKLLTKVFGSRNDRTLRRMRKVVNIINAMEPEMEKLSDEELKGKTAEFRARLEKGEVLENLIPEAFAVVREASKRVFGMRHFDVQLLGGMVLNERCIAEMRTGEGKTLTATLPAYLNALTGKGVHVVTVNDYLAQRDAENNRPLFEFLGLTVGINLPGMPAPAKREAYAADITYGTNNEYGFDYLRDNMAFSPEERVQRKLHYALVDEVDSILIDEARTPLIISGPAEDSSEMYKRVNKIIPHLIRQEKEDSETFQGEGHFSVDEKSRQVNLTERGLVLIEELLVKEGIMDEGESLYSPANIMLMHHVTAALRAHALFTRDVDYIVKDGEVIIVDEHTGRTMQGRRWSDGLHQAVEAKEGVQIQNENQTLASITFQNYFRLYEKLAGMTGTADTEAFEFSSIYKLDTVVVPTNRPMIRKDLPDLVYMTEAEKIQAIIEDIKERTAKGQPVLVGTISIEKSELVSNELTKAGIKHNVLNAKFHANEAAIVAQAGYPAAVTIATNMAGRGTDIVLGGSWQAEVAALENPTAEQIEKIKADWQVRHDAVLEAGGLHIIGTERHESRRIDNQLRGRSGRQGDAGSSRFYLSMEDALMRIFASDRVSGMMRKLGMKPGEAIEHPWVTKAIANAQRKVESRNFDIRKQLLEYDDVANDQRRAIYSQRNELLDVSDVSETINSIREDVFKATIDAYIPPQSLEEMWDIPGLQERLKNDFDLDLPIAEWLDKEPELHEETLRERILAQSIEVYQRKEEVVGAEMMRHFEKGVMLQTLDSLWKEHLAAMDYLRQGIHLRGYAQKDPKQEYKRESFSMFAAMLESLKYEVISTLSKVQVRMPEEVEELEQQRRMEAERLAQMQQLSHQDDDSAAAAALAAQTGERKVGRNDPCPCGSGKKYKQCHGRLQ

`CCc1noc(C2CCCCN2C(=O)c2ccn(C3CCCC3)n2)n1` (centres undefined) gave a Percent Effect [1] of -3.89%, a Percent Effect [2] of 20% and a Percent Effect [3] of -10.1%. The Percent Effect [4] was -4.33%, the Percent Effect (Trypanosoma cruzi) was 5.89% and the Percent Effect [5] was -15.3%. The Percent Effect [6] was 13.7%, the Percent Effect (Homo sapiens) was 24.3% and the Percent Effect [7] was 9.52%. It also gave a Percent Effect [8] of 12.8% and a Percent Effect [9] of -15.7%.
`CNC1CCCN(Cc2noc(C3CC3)n2)C1` (centres undefined) was tested, and the Percent Effect [1] was 0.64%, the Percent Effect [2] was -5.41% and the Percent Effect [3] was -3.33%. For the same compound, the Percent Effect [4] was -1.4%, the Percent Effect (Trypanosoma cruzi) was -0.193% and the Percent Effect [5] was -0.476%. For the same compound, the Percent Effect [6] was 1.9%, the Percent Effect (Homo sapiens) was -1.86% and the Percent Effect [7] was 1.59%. For the same compound, the Percent Effect [8] was 0% and the Percent Effect [9] was 0.831%.
Compound `CCc1cnc(CN(C(C)=O)C2CCN(CCS(C)(=O)=O)C2)o1` (centres undefined) has a Percent Effect [1] of -2.33%, a Percent Effect [2] of 6.94% and a Percent Effect [3] of -4.16%. It also gave a Percent Effect [4] of 16.1%, a Percent Effect (Trypanosoma cruzi) of 0.291% and a Percent Effect [5] of 9.27%. The Percent Effect [6] was 13.3%, the Percent Effect (Homo sapiens) was 10.7% and the Percent Effect [7] was 4.21%. The Percent Effect [8] was 10.3% and the Percent Effect [9] was -8.92%.
`Cc1oc(-c2nc(C#N)c(N(C)C)o2)cc1S(=O)(=O)N1CCCC1` showed a Percent Effect [1] of -3.98%, a Percent Effect [2] of 4% and a Percent Effect [3] of -2.67%. It also gave a Percent Effect [4] of 8.99%, a Percent Effect (Trypanosoma cruzi) of 2.75% and a Percent Effect [5] of -7.92%. The Percent Effect [6] was 17.2%, the Percent Effect (Homo sapiens) was -8.23% and the Percent Effect [7] was 1.06%. The Percent Effect [8] was 10.3% and the Percent Effect [9] was -0.712%.
